Compound activity: PubChem BioAssay, National Center for Advancing Translational Sciences (NCATS)
In the library only some 10% were active in any assay of this set; here they are far more common.
SW480 rereplic: induces DNA re-replication in SW480 colon adenocarcinoma cells. SW480 DNA re-replication, Hoechst DNA content imaging, 48 h. Potency, µM (highest dose often 46.1 µM), hits mostly activators. hit rate 1.8% among 340,000; further: nearly all actives have a fitted effect of over 55% in size
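First, 250 cells per well were seeded. Next, compound or vehicle (23 nL) was pinned in, plates sat 48 hr at 37 C. Finally Hoechst was added for 40 min before fluorescence scanning.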
RORg inh: ROR gamma (mouse) transcription inhibition. P51450. Drosophila S2 Gal4-RORgamma UAS-luciferase reporter, 20 h. Potency, µM (series often up to 53.6 µM), usual class: inhibitors. hit rate 5.4% among 310,000. AID 2551; further: nearly all actives have a fitted effect of over 60% in size
Target sequence (P51450 whole entry, looked up, the tested form may be a part): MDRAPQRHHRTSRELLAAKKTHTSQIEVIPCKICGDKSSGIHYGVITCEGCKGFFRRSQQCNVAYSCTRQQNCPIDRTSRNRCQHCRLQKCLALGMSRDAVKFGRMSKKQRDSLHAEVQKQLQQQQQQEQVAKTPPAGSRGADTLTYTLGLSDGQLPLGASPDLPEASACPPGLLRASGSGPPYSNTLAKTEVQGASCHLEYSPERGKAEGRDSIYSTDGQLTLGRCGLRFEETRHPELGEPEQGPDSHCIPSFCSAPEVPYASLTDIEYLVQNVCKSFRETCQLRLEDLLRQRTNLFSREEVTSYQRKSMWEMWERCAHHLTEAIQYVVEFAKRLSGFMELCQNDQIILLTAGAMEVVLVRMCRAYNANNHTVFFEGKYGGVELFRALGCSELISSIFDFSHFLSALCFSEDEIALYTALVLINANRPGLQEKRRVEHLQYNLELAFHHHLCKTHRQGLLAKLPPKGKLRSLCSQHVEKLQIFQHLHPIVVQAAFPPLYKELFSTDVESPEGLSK
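Compounds are pin-transferred onto Drosophila Schneider cells expressing a copper-inducible Gal4–ROR gamma transactivation domain fusion. After 1 hr, copper sulfate is added to 700 uM final; luciferase is read 20 hr later.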
ELG1 DNA repair: blocks ELG1-dependent DNA repair in HEK293T cells | HEK293T ELG1-luciferase reporter, luminescence, 16 h; DNA damage induced by 5-fluorouridine | Potency, µM (highest dose often 46.1 µM), usual class: inhibitors | hit rate 2.3% among 330,000 | AID 504467; further: nearly all actives have a fitted effect of over 55% in size
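In this reporter screen, reduction of luminescence relative to DMSO vehicle indicated activity. Compounds and 5-fluorouridine were added together to 2,000 cells per well, incubated for 16 hr at 37 °C, then developed with ONE-Glo.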
MCF10A rerep: inducers of DNA re-replication in MCF 10A breast cells. Potency, µM (titrated, usually from 46.1 µM), most hits filed as activators. MCF 10A DNA re-replication, Hoechst nuclear intensity, 48 h. AID 624296. hit rate 2.9% among 350,000; further: nearly all actives have a fitted effect of over 50% in size
VP16 counter: counter-screen for ROR gamma inhibitors: Gal4-VP16 reporter. Drosophila S2 Gal4-VP16 UAS-luciferase, luminescence, 20 h. hit rate 3.5% among 310,000. Potency, µM (doses to about 53.6 µM), hits mostly inhibitors. AID 2546;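 further: Gal4-VP16 expression switched on by copper sulfate through the metallothionein promoter; nearly all actives have a fitted effect of over 50% in size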
Numbers stand for hits; – = inactive; ? = inconclusive; · = not tested or not shown; [ ] = another dose, or the depositor's remark. The call rests on the fitted dose curve; in most records, active means well fitted curve in the direction sought with a large enough effect; inconclusive means small, poorly fitted or top-dose-only effect, or another doubt; inactive means no such curve, though single readings can be large; an effect the other way counts as inactive or inconclusive.

SMILES	SW480 rereplic	RORg inh	ELG1 DNA repair	MCF10A rerep	VP16 counter
Cc1cccn2c(=O)c3cc(C#N)c(=NC(=O)c4ccccc4)n(Cc4ccco4)c3nc12	7.31µM	·	·	2.31µM	·
O=C(N/N=C/c1ccc([N+](=O)[O-])o1)c1cn(-c2ccccc2)nc1-c1ccccc1	–	?	?	16µM	?
CCc1ccc(-c2cc(C)no2)cc1S(=O)(=O)N1CCCN(Cc2ccc(F)cc2)C1	?	–	–	?	–
COc1ccccc1NC(=O)CN1CCC(n2c(C)nc3cc(F)ccc32)CC1	–	–[10 µM]	?	–	–
Cc1nn(-c2ccccc2)c2nc(N)c(C#N)c(-c3ccc(F)cc3)c12	–	–	?	16µM	–
O=C(O)c1ccc(Cn2cc(/C=C\[N+](=O)[O-])c3ccccc32)o1	–	–	–	–	–
CCOC(=O)c1c(NC(=O)c2ccoc2C)sc(C(=O)N(C)C)c1C	–	–	7.31µM	–	–
CN(CC(=O)Nc1cccc(S(=O)(=O)N2CCOCC2)c1)CC(=O)Nc1ccc(Cl)c(C(F)(F)F)c1	–	·	13µM	–	·
CCC(CO)Oc1cc(NC(=O)c2ccccc2[N+](=O)[O-])c2ncn(C(C)C)c2c1 (stereo unspecified)	–	·	–	–	·
CCc1ccc(OCC(=O)c2c(O)c3ccccc3oc2=O)cc1	–	–	–	?	–
COC(=O)c1ccc(/C=N/NC(=S)NC(C)C)cc1	16µM	2µM	?	?	7.1µM
O=C(NC(Cc1ccccc1)C(=O)O)/C(=C\c1ccccc1)NC(=O)c1ccc(Br)o1 (stereo unspecified)	–	–	–	–	–
CC/C(=N\NC(=O)c1ccc(Br)cc1)c1ccccc1	–	?	?	–	–
CC(C)Oc1ccccc1NC(=O)CSc1nc2ccccc2c(=O)n1C	–	?	?	–	–
C=C(C)CNC(=S)N1CCN(C(c2ccccc2)c2ccccc2)CC1	–	?	?	–[9.22 µM]	?
Cc1ccccc1C(=O)Nc1ccccc1-c1nnn(CC(=O)Nc2ccc3c(c2)OCCO3)n1	–	–	–	23µM	–
CCOc1cc2[nH]c(=S)n(CC3CCCN3CC)c(=O)c2cc1OCC (stereo unspecified)	–	10µM	–	–	–
CCOc1cc(/C=C2\C(=O)N(c3ccc(C(N)=O)cc3)N=C2C)ccc1OC(=O)c1cccs1	–	–	–	?	–
Cc1cc(Br)cc2c(C(=O)NCC3CCCO3)cc(-c3cccs3)nc12 (stereo unspecified)	?	?	?	15µM	?
N#CCSc1nnc(SCC#N)s1	–	–	–	–	–
O=C(NC(=S)NC1CC1)c1cccnc1	–	5.6µM	–	–	?
COc1ccc(NC(=O)CN(C)C(=O)Cn2cnc3c2c(=O)n(C)c(=O)n3C)cc1	?	·	–	–	·
COc1ccc(CNC(=O)C2CC(c3ccc(F)cc3)=NO2)cc1 (stereo unspecified)	–	–	–	?	–
O=C(Nc1cccc2ccccc12)c1ccc([N+](=O)[O-])s1	?	–	16.4µM	?	?
Cc1cc(=O)oc2c3c(cc(OCC(=O)NC(Cc4ccc(Cl)cc4)C(=O)O)c12)OC(C)(C)CC3 (stereo unspecified)	–	–	–	–	–
SMILES	SW480 rereplic	RORg inh	ELG1 DNA repair	MCF10A rerep	VP16 counter
Cc1ccc(NC(=O)CSCC(=O)N2CCN(Cc3ccc4c(c3)OCO4)CC2)cc1	–	–	–	–	–
N#C/C(=C(/O)CN1CCCC1)c1nc(-c2ccccc2)cs1	–	–	?	–	–
C[n+]1ccn(CC(=O)c2cccs2)c1	–	10µM	–	–	–
COc1cc(OC)cc(-c2c(C#Cc3ccsc3)c3cc(-c4cc(OC)c(OC)c(OC)c4)ccc3n2C)c1	–	·	–	–	·
Cc1ccc(-c2sc(C(=O)NN)c(C)c2C#N)cc1	–	4.5µM	?	–	7.1µM
O=C(O)CCn1c(=O)oc2cc(S(=O)(=O)N3CCCC3)ccc21	–	·	–	–	·
O=C(NCCC1=CCCCC1)c1coc(=O)c(Br)c1	9.2µM	–	–	12µM	–
CC(=O)c1cccc(NC(=O)NC(C)c2ccc3c(c2)OCO3)c1 (stereo unspecified)	–	–	–	–	–
O=C(O)c1ccc(/C=N/Nc2ccc(C(F)(F)F)cn2)cc1	5.8µM	?	?	11.6µM	–
CC1CCC2(CC1)NC(=O)N(Cc1cccc(C(F)(F)F)c1)C2=O (stereo unspecified)	?	–	?	?	–
CCC(C)C(Nc1ncnc2scc(-c3ccccc3)c12)C(=O)O (stereo unspecified)	–	–	–	–	–
COc1cc(C(=O)Nc2ccc(S(=O)(=O)N3CCCCC3)cc2)ccc1OCC(=O)N1CCOCC1	–	·	·	–	·
O=C(N/N=C1/CCSC1)c1cc(Br)ccc1O	?	7.94µM	–	–	–[10 µM]
CCOC(=O)c1cc2c(=O)n3ccccc3nc2n(Cc2ccco2)c1=NC(=O)c1cccnc1	6.51µM	–	?	?	–
COc1ccc(CCN(C)c2ncnc3sccc23)cc1OC	?	?	?	0.82µM	–
Clc1ccc2nc(-c3ccccc3)[nH]c2c1	·	–	·	·	–
CCC(C)Sc1ccc(-c2nc3ccc(C)cn3c2NCc2ccccc2)cc1OC (stereo unspecified)	?	·	?	6.5µM	·
COCc1nnc(NC(=O)CS(=O)(=O)c2ccc(C)cc2)s1	–	–	–	–	–
CCOC(=O)c1c(NC(=S)N2CCN(C)CC2)sc(C)c1-c1ccccc1	?	–	–	26µM	?
COc1cc(C2=NOC(C(=O)NCc3cccs3)C2)cc(OC)c1OC (stereo unspecified)	6.5µM	–	–	10µM	–
Cc1ccc2cc(C#N)c(NCCNC(=O)C3CC3)nc2c1C	?	?	21µM	?	–
O=C(COc1ccc(Cl)cc1)NCC(=O)N1CCC2(CC1)NCCc1[nH]cnc12	–	–	–	–	–
O=C(c1ccccc1Cl)N1CCn2c1nc1ccccc12	–	–	–	–	–
CCN(CC)c1ccc2c(Cl)cc(=O)oc2c1	?	–	–	?	–
Fc1ccccc1COc1ccc(/C=N/NC(=S)NCc2ccccc2)cc1	?	0.89µM	?	?	1µM
COC(=O)c1[nH]c2cc(C)ccc2c1NC(=O)CN1CCN(c2ccccc2OC)CC1	–	?	20.6µM	–	–[0.365 µM]
C/C(=N\Nc1ccccc1)c1cccc(N)c1	–	–	–	–	?
COc1cccc(CN(C)C(=O)CCC(=O)c2cc(Br)ccc2OC)c1	–	·	–	–	·
CCN(CC)c1ccc(/C=N/NC(=O)c2ccc(O)cc2)cc1	·	1.12µM	·	·	2.51µM
CN(Cc1cccs1)c1ncnc2sccc12	–	–	–	–	1.3µM
